We go through 50 compounds from PubChem BioAssay AID651550 (National Center for Advancing Translational Sciences (NCATS), 2012).

The structures appear in SMILES notation. About 1,100 (0.31%) of roughly 360,000 compounds were called active. The sample holds actives, similar compounds and a random draw of the others, so the mix is not that of the screen. Unmarked numbers belong to inactive results. Rule as the data show it: active = activity change below about -80%; inconclusive = mostly about -51% to -80%; inactive = weaker than that.
% is scaled to controls: 0 for no effect and ±100 for the full control effect.

In this test the target is RAC-alpha serine/threonine-protein kinase (Homo sapiens) (UniProt P31749). Kind of test: HTS Assay for Inhibitors of Akt Phophorylation: Primary Screen. The settings on record: Neuro2A IGF-stimulated pAkt S473 HTRF, 20 min; at 50 µM, hits give low values. An excerpt: The serine/threonine protein kinase Akt (protein kinase B) regulates various cellular processes, including cell survival, growth, proliferation, migration and differentiation. It has been well established that Akt is activated through two essential steps involving membrane translocation and phosphorylation. Cytosolic Akt is recruited to the plasma membrane via the interaction between the PH domain and membrane PIP3 produced by phosphoinositide-3 kinase (PI3K) upon growth factor receptor stimulation. The membrane-Akt interaction results in conformational changes of Akt, enabling its activation through phosphorylation at T308 in the kinase domain and at S473 in the C-terminal hydrophobic motif by PDK1 and mTOR-rictor complex (mTORC2), respectively. […] These findings indicate that S473 phosphorylation, as an important modulator of Akt activation, may be a valuable drug target for cell growth, survival, proliferation and differentiation. These inhibitors also may have significant therapeutic potential with fewer side effects, especially for the conditions involving hyperactive Akt signaling, such as cancer and Alzheimer's disease.
To this end, a miniaturized assay was developed to be screened against the Molecular Libraries Small Molecule Repository (MLSMR).
NIH Chemical Genomics Center [NCGC]
NIH Molecular Libraries Probe Centers Network [MLPCN]
Assay Submitter (PI): Hee-Yong Kim, National Institute on Alcohol Abuse and Alcoholism
3 uL of Neuro2A cell suspension in DMEM containing 0.5% FBS and […] antibiotics mix was plated in a white solid bottom tissue culture-treated 1536-well plate (Greiner Bio-One, Monroe, NC) at 4,500 cells per well and incubated overnight at 37 deg C. 23 nL/well of compound solutions in DMSO was added with Pintool transfer (Kalypsis, San Diego, CA) at single […] final concentration. Then, the cells were stimulated with 1.5 uL of IGF (6 nM final concentration) and incubated at 37 deg C for 20 min. The reaction was terminated by the addition of 1.5 uL blocking reagent mixed with lysis buffer (1:25 correspondingly) provided with HTRF(R) Phospho Akt (Ser473) kit (Cisbio US, Bedford, MA), with following incubation for 50 min at ambient temperature. The detection HTRF conjugates from the kit were prepared according to the protocol, pre-mixed 1:1 prior to dispensing, and 2 uL/well was added with BioRAPTR FRD dispenser (Beckman Coulter). The assay plates were incubated for 24 hours at ambient temperature, and the HTRF fluorescence was measured using Envision plate reader (PerkinElmer) with excitation at 330nm, emission at 615nm (Eu(3)-Cryptate donor signal) and 665nm (d2 acceptor signal). The ratio of […] was calculated for each well.
On the technique in general: Time-resolved FRET reads energy transfer from a long-lived donor to a nearby acceptor.
Take `CC(C)(C)n1nc2c(c1NC(=O)c1ccc(S(=O)(=O)N3CCCC3)cc1)CS(=O)C2` (stereo not given): the activity change entry is “inactive”.
Turning to `COC(=O)c1c(NC(=O)CCN2CCOCC2)sc2c1CCCC2`, the activity change result is “inactive”.
As to `COc1cccc(-n2cc3c(c2-c2ccccc2)c(=O)n(C)c(=O)n3C)c1`, the activity change is -16.8%.
Then `CCC(c1nnnn1Cc1ccco1)N(CCc1ccccc1)Cc1cc2cccc(C)c2[nH]c1=O` (stereo not given), with -20.5%; and `CCC(c1nnnn1C1CCCC1)N(Cc1cccs1)Cc1cc2cccc(C)c2[nH]c1=O` (stereo not given), with -108% (active); and `COc1ccc(CCNC(=O)COc2ccc3c(c2)OCO3)cc1`, with “inactive”.
Take `O=C(CCS(=O)(=O)c1cccc2nonc12)NCCc1ccccc1Cl`: the activity change was 2.49%.
Then `CC(=O)Cc1nsc(NC(=O)c2ccc(Cl)cc2Cl)n1`, with “inactive”; and `Cc1cccc(NC(=O)C2CCCN2S(=O)(=O)c2ccc(F)cc2)c1C` (stereo not given), with -118% (active); and `Cc1cccc(C(=O)Nc2ccc(Oc3cnccn3)cc2)c1`, with “inactive”.
Then `O=C(c1c(F)cccc1Cl)N1CCN(c2ccccn2)CC1`, with “inactive”; and `COC(=O)c1nc(NC(=O)c2ccc(Cl)cc2)n[nH]1`, with “inactive”; and `Cc1[nH]c2ccccc2c1C(=O)c1cc([C@H](NC(=O)OC(C)(C)C)C(C)C)sc1N`, with “inactive”.
Then `O=C(Cn1cc(C(=O)c2cccs2)c2ccccc21)NCc1cccs1`, with -110% (active); and `Cc1ccc(Nc2nc(-c3ccc(O)cc3O)cs2)nc1`, with “inactive”; and `CCCCCNC(=O)C(c1ccc(OC)cc1)n1c(=O)c(-c2ccccc2)nc2ccccc21` (stereo not given), with “inactive”.
As to `O=C(c1ccc2c(c1)N(Cc1ccc(F)cc1)C(=O)c1ccccc1S2(=O)=O)N1CCN(c2ccccn2)CC1`, the activity change entry is “inactive”.
Then `CS(=O)(=O)N(CC(=O)N1CCc2ccccc2C1)c1ccc(Br)cc1`, with “inactive”; and `O=C(CCn1ccc([N+](=O)[O-])n1)Nc1nccs1`, with “inactive”.
As for `CC(=O)N1CCC(C(=O)Nc2nc(-c3ccccc3)ns2)CC1`, the activity change entry is “inactive”.
Then `CC1(C(=O)O)CCCN(C(=O)/C=C/c2ccccc2)C1` (stereo not given), with “inactive”.
Consider `c1ccc(Nc2nc(-c3ccncc3)cs2)nc1`, for which the activity change was -89.8% (active).
As for `CC(C)c1cc(Cn2c3ccccc3c(=O)n2C(C)Cn2cc(C3CC3)nn2)on1` (stereo not given), the entry is “inactive”; as for `CCOc1ccc(N(CC(=O)OC)S(=O)(=O)c2c(C)noc2C)cc1`, “inactive”; as for `O=C(O)CSc1nnc(-c2ccc3c(c2)OCO3)n1-c1ccccc1`, “inactive”.
For the compound `CCCCCc1c(-c2ccc(OC)c(OC)c2)ncn1CCc1ccccc1OC`, the activity change entry is “inactive”.
Regarding `Cc1cc(NC(=O)CSc2nc3c(cc2C#N)CCCCC3)no1`, the activity change entry is “inactive”.
Then `N#Cc1nc(COc2ccc(Cl)cc2)oc1N1CCCC1`, with “inactive”; and `Cc1ccnc(NC(=O)CCC(=O)N(CC(=O)NCc2ccccc2)Cc2ccco2)c1`, with “inactive”; and `COc1ccc(-n2ncc3c(SCC(=O)NNC(C)=O)ncnc32)cc1`, with “inactive”.
In the case of `CC(=O)Cc1nsc(NC(=O)c2ccc(COc3ccc(C)cc3)o2)n1`, the activity change entry is “inactive”.
Then `COC(=O)[C@@]12C[C@@H](CC(=O)N3CCCCC3)C(=O)N(Cc3ccc4c(c3)OCO4)C1=CCC(C)(C)C2`, with “inactive”.
As for `CC(CN1CCCCC1)OC(=O)c1ccccc1Cl` (stereo not given), the figure is -96.5% (active); as for `COc1cc2ccccc2cc1C(=O)Nc1ccccc1C`, “inactive”; as for `C=CCNc1nc(C)nc(OC)n1`, “inactive”.
Turning to `CCOC(=O)c1c(NC(=O)CCCN2CCOCC2)sc2c1CC(C)(C)OC2`, the activity change entry was “inactive”.
On to `Cc1[nH]c(=O)c(C(=O)/C=C/c2ccccc2)c2c1CCCC2`, for which the activity change is -93.4% (active).
Take `CN(c1ccc(C(=O)N2CCc3ccccc3C2)cc1)S(C)(=O)=O`: the activity change was -108% (active).
As for `CCN(C(=O)COC(=O)c1cc(NS(=O)(=O)c2ccc(Cl)c([N+](=O)[O-])c2)ccc1O)C1CCCCC1`, the entry is “inactive”.
As to `CC(C)c1nc(SCC(=O)Nc2cccc(C(=O)O)c2)c2c3c(sc2n1)CCCC3`, the activity change result was “inactive”.
Then `Cc1cc(F)ccc1NC(=O)C(C)n1c2ccccc2c2nc(=O)cc(C)n21` (stereo not given), with “inactive”.
Then `Cc1ccccc1Nc1nnc(C)c(=O)[nH]1`, with -109% (active); and `COC(=O)C[C@H]1C=C[C@H](NC(=O)c2ccc(F)cc2)[C@@H](CO)O1`, with “inactive”; and `CCCCNC(=S)N/N=C1\CCCCc2ccccc21`, with “inactive”.
As for `Cn1c(=O)c2c(-c3cccc(Br)c3)c(C#N)c(N)nc2n(C)c1=O`, the activity change result is “inactive”.
For `CCC(c1nc2ccccc2[nH]1)n1c(=O)c(-c2cccs2)nc2ccccc21` (stereo not given), the activity change result was “inactive”.
For the compound `O=C(COC(=O)CCC(=O)c1cccs1)NCc1ccco1`, the activity change was -115% (active).
In the case of `CC(=O)C[C@@H]1OC[C@H](CO)N1S(=O)(=O)c1ccc(C)cc1`, the activity change entry was “inactive”.
As to `CC(OC(=O)c1c(F)cccc1F)C(=O)NCCC1=CCCCC1` (stereo not given), the activity change result was “inactive”.
Regarding `COc1cccc(N(CC(=O)N2CCc3ccccc3C2)S(C)(=O)=O)c1`, the activity change was -106% (active).
